MITF primary: human MITF inhibition, primary screen | O75030 | hit rate 0.91% among 650,000 | inhibition, % at 2.6 µM | AlphaScreen MITF homodimerization, bead proximity signal | AID 1259374; in the data active = inhibition above about 50%;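 also: 0% = vehicle wells with protein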
Target sequence (O75030 whole entry, looked up): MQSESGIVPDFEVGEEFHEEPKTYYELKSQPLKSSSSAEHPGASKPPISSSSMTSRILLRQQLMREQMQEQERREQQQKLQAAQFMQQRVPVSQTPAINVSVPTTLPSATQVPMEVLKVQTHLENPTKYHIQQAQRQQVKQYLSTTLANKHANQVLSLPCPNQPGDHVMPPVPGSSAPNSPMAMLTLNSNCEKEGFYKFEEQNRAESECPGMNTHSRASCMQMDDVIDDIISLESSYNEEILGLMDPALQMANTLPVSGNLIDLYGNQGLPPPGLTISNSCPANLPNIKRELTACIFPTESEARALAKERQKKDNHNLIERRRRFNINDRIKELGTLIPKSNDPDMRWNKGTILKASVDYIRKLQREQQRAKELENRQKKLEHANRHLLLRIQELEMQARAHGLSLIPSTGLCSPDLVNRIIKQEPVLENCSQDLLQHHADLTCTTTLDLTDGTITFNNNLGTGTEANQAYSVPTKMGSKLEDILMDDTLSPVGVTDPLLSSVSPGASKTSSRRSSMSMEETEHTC
FBW7 activator: human FBW7 E3 ligase activation, primary screen; Q969H0; AlphaScreen FBW7–phospho-cyclin E peptide binding, activator screen; normalized activity (activation), % at 26.1 µM; hit rate 0.13% among 650,000; AID 1259310; in the data active = normalized activity above about 1.9%;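 also: purified mutant Fbw7 with reduced substrate affinity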
TEAD-YAP inh: TEAD-YAP interaction inhibition; HEK-TIYL cells, TEAD-Gal4/YAP UAS-luciferase luminescence; inhibition, % at 9.12 µM; hit rate 1.4% among 640,000; in the data active = inhibition above about 32%;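 also: 0% = median of test compound wells and 100% = reference inhibitor wells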
GPR151 activ: human GPR151 activation | hit rate 1% among 650,000 | activation, % at 11.2 µM | Q8TDV0 | PathHunter beta-arrestin GPR151 cells, luminescence; in the data active = activation above about 4.9%;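 also: 0% = median of compound wells and 100% = cells with positive control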
MITF confirm: human MITF inhibition, confirmation; shares compounds with MITF primary; inhibition, % at 2.6 µM; AlphaScreen MITF homodimerization, biotin/His-MITF beads; AID 1259372; hit rate 16% among 4,700;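 active = inhibition above a cutoff derived from the DMSO control wells, cut at about 28% in these data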;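 also: 0% = MITF dimer wells with DMSO only; inhibitors lower the bead chemiluminescence by keeping MITF from dimerizing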
AS interf ctr: counter-screen: compounds optically interfering with AlphaScreen; shares compounds with MITF primary; LysRS AlphaScreen counterscreen, signal interference, triplicate; inhibition, % at 2.6 µM; hit rate 7.6% among 4,700; AID 1259376;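 active = inhibition above a cutoff derived from the DMSO control wells, cut at about 30% in these data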
Active calls of the source: *. A selection: hits, their analogues and other compounds. The true share with any hit is near 3.5%.

For CCOc1cc(CN2CCN(Cc3cccnc3)CC2)ccc1OC the results were MITF primary 73.8*, FBW7 activator 0.8, TEAD-YAP inh 0.1, GPR151 activ -0.5, MITF confirm -8.5 and AS interf ctr -1.3.
Cn1c(-c2ccc(-c3ccccc3)cc2)cnc1NCc1cccnc1 was read as MITF primary 62.9*, FBW7 activator 0.7, TEAD-YAP inh -43.8, GPR151 activ 0.1, MITF confirm -13.4 and AS interf ctr -3.0.
Screening CCCOc1ccc(OC(=O)c2sc3ncn(Cc4ccccc4F)c(=O)c3c2C)cc1 returned MITF primary -1.1, FBW7 activator -0.1, TEAD-YAP inh -7.9 and GPR151 activ 0.6.
`O=S(=O)(c1ccccc1)N1CCN(Cc2ccco2)CC1` gave MITF primary 49.0, FBW7 activator 0.5, TEAD-YAP inh -3.0 and GPR151 activ 0.8.
`Cc1nc2n(C)c3ccccc3n2c1C(=O)NN` gave MITF primary 95.4*, FBW7 activator 1.6, TEAD-YAP inh 54.1*, GPR151 activ -0.4, MITF confirm 1.2 and AS interf ctr 1.6.
Screening COc1cc(Nc2nc(Nc3ccccc3)nc3c2ncn3-c2ccsc2)cc(OC)c1OC returned MITF primary 1.5, FBW7 activator -0.2, TEAD-YAP inh 23.2 and GPR151 activ 0.1.
CCS(=O)(=O)N1CCN(Cc2cc(OC)c(OC)c(OC)c2)CC1 was read as MITF primary 51.8*, FBW7 activator 0.0, TEAD-YAP inh 4.3, GPR151 activ 1.8, MITF confirm 7.0 and AS interf ctr 14.0.
Screening O=C(c1ccc(F)cc1)N1CCN(Cc2cccc(Br)c2)CC1 returned MITF primary 57.5*, FBW7 activator 0.0, TEAD-YAP inh 8.7, GPR151 activ -0.6, MITF confirm -7.5 and AS interf ctr -5.8.
Screening O=C(c1ccc(F)cc1)N1CCN(C2CCN(Cc3ccccc3)CC2)CC1 returned MITF primary 57.2*, FBW7 activator 0.8, TEAD-YAP inh 12.6, GPR151 activ -1.5, MITF confirm 9.4 and AS interf ctr 18.3.
`O=C(Nc1cccc(Oc2ccc(C(=O)O)c(C(=O)O)c2)c1)c1ccc([N+](=O)[O-])cc1` gave MITF primary 14.0, FBW7 activator -0.6, TEAD-YAP inh 6.0 and GPR151 activ 0.0.
Screening COc1ccc(Cl)cc1/C=N/NC(=O)c1ccc(C)nc1 returned MITF primary -3.2, FBW7 activator -0.1, TEAD-YAP inh -1.9 and GPR151 activ 1.2.
`CC1=C(C(=O)NCCc2ccc(S(N)(=O)=O)cc2)C2(CCCCC2)OC1=O` gave MITF primary -7.9, FBW7 activator -0.2, TEAD-YAP inh -3.2 and GPR151 activ 1.4.
O=C(CSc1nnc2ncccn12)Nc1ccccc1F was read as MITF primary 8.4, FBW7 activator -0.1, TEAD-YAP inh -3.8 and GPR151 activ -0.4.
O=C(NCc1ccccc1)c1noc2c1COc1ccccc1-2 was read as MITF primary -4.4, FBW7 activator -0.1, TEAD-YAP inh -7.8 and GPR151 activ 0.7.
Cn1c(/C=C/C(=O)NCc2ccco2)nc2ccccc21 was read as MITF primary -1.7, FBW7 activator 0.0, TEAD-YAP inh 4.5 and GPR151 activ 0.7.
CN1CCN(CC#CC(C)(C)O)CC1 was read as MITF primary 4.1, FBW7 activator 0.5, TEAD-YAP inh 2.4 and GPR151 activ -1.4.
`CNC(=O)CN1CCN(Cc2nc3ccc(OC)cc3[nH]2)CC1` gave MITF primary 79.6*, FBW7 activator -0.4, TEAD-YAP inh 3.2, GPR151 activ -0.2, MITF confirm 12.5 and AS interf ctr 11.7.
For Clc1cc2c(c3ncccc13)OCN(C1CCCC1)C2 the results were MITF primary 97.3*, FBW7 activator -1.3, TEAD-YAP inh 65.7*, GPR151 activ -0.1, MITF confirm 99.1* and AS interf ctr 100.6*.
`O=C(CSc1nc2ccccc2c(=O)n1CC1CCCO1)NC1CCCCC1` (stereo unspecified) gave MITF primary 14.8, FBW7 activator 0.3, TEAD-YAP inh 8.4 and GPR151 activ -1.1.
CCOc1ccccc1OCCOCCN1CCN(Cc2ccccc2)CC1 was read as MITF primary 84.7*, FBW7 activator 0.3, TEAD-YAP inh 5.0, GPR151 activ 0.9, MITF confirm 16.5 and AS interf ctr 20.0.
CCC(Oc1ccc(Cl)cc1C)C(=O)O (stereo unspecified) was read as MITF primary 2.5, FBW7 activator -0.1, TEAD-YAP inh 8.3 and GPR151 activ 2.7.
For COc1cccc(Nc2cc(C)nc3ccc(OC)cc23)c1 the results were MITF primary 29.2, FBW7 activator 0.1, TEAD-YAP inh 8.1 and GPR151 activ 1.5.
Screening O=C(CN1CCCCCC1)N/N=C/c1ccc(Cl)cc1Cl returned MITF primary 18.0, FBW7 activator -0.2, TEAD-YAP inh -11.6 and GPR151 activ 0.1.
Screening CCN(CC)CC(=O)Nc1c2c(nc3ccccc13)CCC2 returned MITF primary 5.1, FBW7 activator -0.1, TEAD-YAP inh -13.9 and GPR151 activ 0.9.
For O=C(/C=C/c1ccccc1)NCc1ccco1 the results were MITF primary -6.4, FBW7 activator -0.1, TEAD-YAP inh -23.8 and GPR151 activ -0.1.
CCCS(=O)(=O)N1CCN(C(C)CC)CC1 (stereo unspecified) was read as MITF primary 51.8*, FBW7 activator -0.1, TEAD-YAP inh -2.5, GPR151 activ 2.3, MITF confirm -2.6 and AS interf ctr 12.7.
Screening COc1ccccc1-c1cc(C(F)(F)F)nc(S(=O)(=O)CCCC(=O)Nc2ccc(F)c(Cl)c2)n1 returned MITF primary 53.7*, FBW7 activator 0.4, TEAD-YAP inh -1.4, GPR151 activ 0.6, MITF confirm -9.2 and AS interf ctr -1.9.
For O=C(COc1ccc([N+](=O)[O-])cc1)Nc1cc(C(F)(F)F)ccc1N1CCOCC1 the results were MITF primary -14.5, FBW7 activator -0.1, TEAD-YAP inh -12.4 and GPR151 activ 1.2.
Screening Cc1ccc([N+](=O)[O-])c(OCCOCCN2CCN(Cc3ccccc3)CC2)c1 returned MITF primary 70.1*, FBW7 activator -0.2, TEAD-YAP inh -4.7, GPR151 activ -0.2, MITF confirm 11.9 and AS interf ctr -0.4.
For O=C(O)COc1ccc(Br)cc1/C=C\c1nc(O)c([N+](=O)[O-])c(=O)[nH]1 the results were MITF primary -3.0, FBW7 activator -0.3, TEAD-YAP inh 2.3 and GPR151 activ 1.1.

High-throughput results as filed in PubChem.
